Experiment [1] in a line: Validation of Assay for Modulators of Lamin A Splicing (AID 1459; active = well fitted curve in the direction sought with a large enough effect in the signal ratio; the % refers to the signal ratio;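 also: cells exposed to compound for two days before reading; 0% is about no effect; ratio rise marks activators and ratio drop marks inhibitors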). The method, boiled down:
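HeLa S3 lamin A-EGFP/DsRed2 stable clone, 600 cells/well, Opti-MEM 2% FBS; compounds by pin tool; 48 hrs, 37 °C/5% CO2; Acumen 488 nm scan, objects 10-100 um; GFP/RFP intensity ratio.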

The nature of experiment [2]: Counterscreen for APE1 Inhibitors: Fluorescent Dye Displacement Validation Assay (AID 1707).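 Also: plate controls were ThO with dsDNA and no compound for no effect and ThO without dsDNA for full effect.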 The method, boiled down:
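Assay buffer: Tris-HCl pH7.5 with 50mM NaCl, 2 mM MgCl2, 0.01% Tween-20. Dye 250 nM, duplex 50 nM final. Readout: decrease in ThO endpoint fluorescence, 480 nm excitation, 540 nm emission.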
(In general: Counterscreens check selectivity or assay interference.)

Experiment [3] addresses Endonuclease 4 (Escherichia coli (strain K12)) (UniProt P0A6C1). Put plainly: Counterscreen for APE1 Inhibitors: qHTS Validation Assay for Inhibitors of Endonuclease IV (AID 1708). Also: % is scaled to controls: 0 for no effect and ±100 for the full control effect. The gist of the method:
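Concentration-response counterscreen run identically to the APE1 assay: 15 min room-temperature preincubation of 2 nM enzyme with compound, reaction started with 50 nM quenched abasic DNA, progress taken from kinetic fluorescence.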

A short description of experiment [4]: qHTS for differential inhibitors of proliferation of Plasmodium falciparum line 7G8 (AID 1815).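 Also: parasite growth measured after three days of incubation.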 Also: potency is read from the fitted curve at half-maximal effect.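 As to activity change, negative = inhibition: plate controls were vehicle wells for no effect and reference inhibitor wells for full effect.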 For orientation: In qHTS, concentration-response curves come from the screen itself.
The nature of experiment [5]: qHTS for differential inhibitors of proliferation of Plasmodium falciparum line GB4 (AID 1816).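 Also: parasite growth measured after 72 h incubation.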 Also: potency is read from the fitted curve at half-maximal effect.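 As to activity change, negative = inhibition: 0% = vehicle DMSO and -100% = reference inhibitor.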 The following applies: Potency: Plasmodium falciparum GB4 proliferation inhibition.
A short description of experiment [6]: qHTS for differential inhibitors of proliferation of Plasmodium falciparum line 3D7 (AID 1876). Also: potency is read from the fitted curve at half-maximal effect.
A short description of experiment [7]: qHTS for differential inhibitors of proliferation of Plasmodium falciparum line D10 (AID 1877).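 Also: parasites grown with compound for 72 h before DNA staining.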 Also: potency is read from the fitted curve at half-maximal effect.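 As to activity change, negative = inhibition: plate controls were vehicle wells for no effect and reference inhibitor wells for full effect.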
A short description of experiment [8]: qHTS for differential inhibitors of proliferation of Plasmodium falciparum line Dd2 (AID 1882). Also: nearly all actives have a fitted effect of over 65% in size. Also: potency is read from the fitted curve at half-maximal effect.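 As to activity change, negative = inhibition: plate controls were DMSO vehicle for no effect and 0.29 µM artemisinin for full effect.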 As to conditions: Potency: Plasmodium falciparum Dd2 proliferation inhibition. The gist of the method: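 Dd2-infected erythrocytes (0.3% parasitemia, 2.5% hematocrit final) incubated with compound 72 h at 37 C, 5% CO2; lysed with saponin/Triton buffer containing SYBR Green I, incubated overnight in the dark, then read by fluorescence (485/535 nm). Normalized to 0.29 uM artemisinin and DMSO.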

A short description of experiment [9]: qHTS for differential inhibitors of proliferation of Plasmodium falciparum line HB3 (AID 1886).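 Also: parasites grown with compound for 72 h before SYBR Green readout.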 Also: potency is read from the fitted curve at half-maximal effect.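 As to activity change, negative = inhibition: plate controls were vehicle for no effect and reference inhibitor for full effect.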 The following applies: Potency: Plasmodium falciparum HB3 proliferation inhibition.
A short description of experiment [10]: qHTS Assay for Modulators of Human Peripheral Myelin Protein 22 (PMP22) Expression/Activity (AID 1967; active = well fitted curve in the direction sought with a large enough effect in the signal ratio; the % refers to the signal ratio;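 also: 0% = untreated cells and 100% end not stated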). The method, boiled down:
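Luminescence ratio of Pmp22 promoter-driven green luciferase to EF-alpha-driven red luciferase, in engineered mouse MSC80 Schwann cells, served as read-out. Compounds were incubated 24h; untreated cells defined 0% Activity; curves were classified by r2, magnitude and activity.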

Experiment [11] deals with Ferritin light chain (Equus caballus) (UniProt P02791). The experiment in a line: qHTS Validation Assay for Identification of Novel General Anesthetics (AID 2323). Also: % is scaled to controls: 0 for no effect and ±100 for the full control effect. The gist of the method: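 Fluorescence at 535 nm (excitation 380 nm) reported loss of 1-AMA binding to horse-spleen apoferritin (10 uM) in PBS with 50% saturated 1-aminoanthracene, after 10 min room-temperature incubation with compound; values from Hill fits of normalized response.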

The target in experiment [12] is ATP-dependent DNA helicase Q1 (Homo sapiens) (UniProt P46063). The experiment in a line: qHTS Validation Assay for Inhibitors of RecQ-Like Dna Helicase 1 (RECQ1) (AID 2353).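 Also: plate controls were DMSO vehicle for no effect and enzyme-free control for full effect.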 The method, boiled down:
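50 nM RECQ1T1 preincubated 15 min with compound in Tris pH 8.0 buffer with MgCl2, DTT, Tween-20 and 2.5 ug/ml poly(dI-dC); started with 200 nM TAMRA/BHQ-2 forked duplex and 2 mM ATP. Unwinding read as fluorescence (525/598 nm), two reads 2 h apart.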

The target of experiment [13] is alpha-glucosidase (Oryza sativa, rice) (UniProt Q653V4). Put plainly: Counterscreen for Glucocerebrosidase Inhibitors: qHTS Assay for Rice alpha-Glucosidase at pH 5.0 (AID 997).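 Also: 0% = full activity with enzyme and -100% = basal without enzyme.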 The method, boiled down:
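Rice alpha-glucosidase (4 nM final) with 400 uM 4-methylumbelliferyl-alpha-D-glucopyranoside in citrate buffer pH 5.0, 20 min at room temperature, stopped at pH 10; fluorescence 365/440 nm, compounds 0.7 nM–77 uM, AC50 from Hill fits.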

Experiment [14] has as its target DNA repair nuclease/redox regulator APEX1 (Homo sapiens) (UniProt P27695). The experiment in a line: qHTS Validation Assay for Inhibitors of the Human Apurinic/apyrimidinic Endonuclease 1 (APE1) (AID 1705;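 also: TAMRA fluorescence gain over two minutes as APE1 cuts a quenched THF abasic duplex; % is scaled to controls: 0 for no effect and ±100 for the full control effect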). The gist of the method: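 qHTS, 1536-well. APE1 + cpd 15 min RT → 50 nM TAMRA/BHQ-2 THF-abasic dsDNA substrate → kinetic fluorescence, 3 reads/60 s; delta(read3−read1) = reaction progress. No-enzyme buffer = negative control.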

The target of experiment [15] is RecQ-like DNA helicase BLM (Homo sapiens) (UniProt P54132). The experiment in a line: qHTS Validation Assay for Inhibitors of Bloom's syndrome helicase (BLM) (AID 2364).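 Also: plate controls were DMSO vehicle for no effect and enzyme-free control for full effect.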 The gist of the method: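 BLM 50 nM in 25 mM Tris-HCl pH 8.0, 5 mM NaCl, 2 mM MgCl2, 1 mM DTT, 0.01% Tween-20, 2.5 ug/ml poly(dI-dC); 15 min cpd preinc, RT. Start: 200 nM forked DNA + 2 mM ATP (final). TAMRA read, 2 reads 2 h apart.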

A short description of experiment [16]: qHTS for differential inhibitors of proliferation of Plasmodium falciparum line W2 (AID 1883).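 Also: parasites grown with compound for 72 h before lysis and staining.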 Also: potency is read from the fitted curve at half-maximal effect.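 As to activity change, negative = inhibition: 0% = vehicle wells and -100% = control inhibitor wells.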 As to conditions: Potency: Plasmodium falciparum W2 proliferation inhibition.
Experiment [17] is described as follows: qHTS Assay for Lipid Storage Modulators (AID 1519; calls by dose curve; as to activity change, negative = inhibition: % is scaled to controls: 0 for no effect and ±100 for the full control effect). The following applies: Drosophila S3 cells, BODIPY lipid droplet/cell ratio, laser cytometry, cells loaded with oleic acid. The gist of the method:
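Cells seeded at 5,000 per well were treated with compounds over a concentration series and loaded with oleic acid (400 uM, as added). Lipid droplet fluorescence (488 nm excitation, 500-530 nm channel) was read by laser-scanning cytometry and normalized to 20 uM Triacsin C.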

The mark [18] stands for this setting: measured here: cell count channel max response.
Setting [19] is: measured here: lipid channel max response.

Inconclusive results are not listed. Calls of active or inactive are those of the source. Unless noted, calls follow the shape of the dose curve; as a rule, active = well fitted curve in the direction sought with a large enough effect; inconclusive = small, poorly fitted or top-dose-only effect, or another doubt; inactive = no such curve, though single readings can be large; an effect the other way counts as inactive or inconclusive.

This is an account of results in PubChem BioAssay (NCATS).

Sequence of ATP-dependent DNA helicase Q1 (Homo sapiens) (P46063 whole entry, looked up): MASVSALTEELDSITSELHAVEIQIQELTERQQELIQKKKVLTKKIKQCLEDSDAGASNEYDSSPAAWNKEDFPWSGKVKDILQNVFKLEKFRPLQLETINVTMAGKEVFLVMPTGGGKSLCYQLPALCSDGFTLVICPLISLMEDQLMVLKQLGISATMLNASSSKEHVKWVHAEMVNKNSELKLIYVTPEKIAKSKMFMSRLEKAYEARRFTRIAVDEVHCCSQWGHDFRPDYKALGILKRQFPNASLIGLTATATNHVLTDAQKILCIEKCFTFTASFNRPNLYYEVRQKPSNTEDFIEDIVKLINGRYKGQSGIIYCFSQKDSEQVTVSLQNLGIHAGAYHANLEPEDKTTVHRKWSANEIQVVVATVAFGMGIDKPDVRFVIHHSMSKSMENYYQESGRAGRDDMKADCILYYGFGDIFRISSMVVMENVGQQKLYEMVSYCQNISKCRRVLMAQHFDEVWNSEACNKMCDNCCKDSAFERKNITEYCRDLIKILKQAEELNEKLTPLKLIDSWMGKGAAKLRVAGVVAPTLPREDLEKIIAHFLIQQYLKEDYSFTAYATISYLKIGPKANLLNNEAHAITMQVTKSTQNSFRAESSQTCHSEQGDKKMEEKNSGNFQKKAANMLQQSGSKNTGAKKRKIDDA
Sequence of Ferritin light chain (Equus caballus) (P02791 2-175 limits assumed): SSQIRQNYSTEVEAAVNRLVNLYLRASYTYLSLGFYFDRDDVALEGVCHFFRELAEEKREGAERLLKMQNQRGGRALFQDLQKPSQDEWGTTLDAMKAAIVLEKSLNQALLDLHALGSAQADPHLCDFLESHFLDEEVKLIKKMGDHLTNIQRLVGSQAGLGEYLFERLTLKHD
Sequence of DNA repair nuclease/redox regulator APEX1 (Homo sapiens) (P27695 whole entry, looked up): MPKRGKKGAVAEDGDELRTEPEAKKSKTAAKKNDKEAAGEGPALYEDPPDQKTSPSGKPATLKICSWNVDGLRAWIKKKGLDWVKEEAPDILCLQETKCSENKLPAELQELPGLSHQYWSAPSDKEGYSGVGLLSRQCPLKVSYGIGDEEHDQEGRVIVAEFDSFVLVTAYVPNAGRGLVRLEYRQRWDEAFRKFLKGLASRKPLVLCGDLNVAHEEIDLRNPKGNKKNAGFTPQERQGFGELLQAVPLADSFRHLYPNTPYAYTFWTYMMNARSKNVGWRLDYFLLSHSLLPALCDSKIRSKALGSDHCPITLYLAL
Sequence of RecQ-like DNA helicase BLM (Homo sapiens) (P54132 whole entry, looked up): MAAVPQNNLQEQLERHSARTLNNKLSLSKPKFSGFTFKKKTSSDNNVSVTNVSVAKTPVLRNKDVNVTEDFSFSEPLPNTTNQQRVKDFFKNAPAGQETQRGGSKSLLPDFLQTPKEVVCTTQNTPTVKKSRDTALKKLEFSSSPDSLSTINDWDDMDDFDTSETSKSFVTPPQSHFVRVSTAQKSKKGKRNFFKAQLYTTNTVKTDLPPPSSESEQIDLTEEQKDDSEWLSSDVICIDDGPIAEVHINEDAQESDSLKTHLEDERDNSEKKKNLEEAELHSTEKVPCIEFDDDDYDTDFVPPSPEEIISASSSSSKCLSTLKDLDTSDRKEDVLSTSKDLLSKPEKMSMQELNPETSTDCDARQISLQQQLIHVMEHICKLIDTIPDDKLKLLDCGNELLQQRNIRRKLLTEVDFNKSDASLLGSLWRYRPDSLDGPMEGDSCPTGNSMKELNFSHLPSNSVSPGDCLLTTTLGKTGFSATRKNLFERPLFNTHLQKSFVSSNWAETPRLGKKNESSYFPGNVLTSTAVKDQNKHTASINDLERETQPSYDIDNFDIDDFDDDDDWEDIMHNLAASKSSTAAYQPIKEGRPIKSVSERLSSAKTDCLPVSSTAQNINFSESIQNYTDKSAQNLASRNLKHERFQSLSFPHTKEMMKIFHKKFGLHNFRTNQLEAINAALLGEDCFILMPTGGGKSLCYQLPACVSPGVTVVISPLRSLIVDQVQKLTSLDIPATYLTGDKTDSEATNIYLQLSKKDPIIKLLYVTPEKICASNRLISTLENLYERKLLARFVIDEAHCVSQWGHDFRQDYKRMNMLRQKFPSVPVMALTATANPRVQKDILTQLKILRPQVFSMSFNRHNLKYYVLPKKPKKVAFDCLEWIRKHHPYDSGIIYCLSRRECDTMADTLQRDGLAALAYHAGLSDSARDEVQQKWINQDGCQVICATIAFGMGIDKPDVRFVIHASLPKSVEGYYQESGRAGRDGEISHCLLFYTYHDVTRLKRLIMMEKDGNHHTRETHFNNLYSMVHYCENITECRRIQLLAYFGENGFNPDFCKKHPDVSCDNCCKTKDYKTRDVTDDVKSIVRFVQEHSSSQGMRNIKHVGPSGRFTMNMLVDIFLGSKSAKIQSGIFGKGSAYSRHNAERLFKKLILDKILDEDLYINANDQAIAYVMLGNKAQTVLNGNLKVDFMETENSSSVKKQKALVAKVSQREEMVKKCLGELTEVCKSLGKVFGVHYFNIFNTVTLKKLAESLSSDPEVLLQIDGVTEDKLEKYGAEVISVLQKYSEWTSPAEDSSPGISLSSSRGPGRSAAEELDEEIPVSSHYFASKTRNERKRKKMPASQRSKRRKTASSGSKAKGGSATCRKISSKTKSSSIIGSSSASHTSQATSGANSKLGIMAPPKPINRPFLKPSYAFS

In the case of `O=C(O)[C@@H]1C[C@@H](C(=O)O)N1`, the compound was called inactive in experiment [1] and in [10]. Also, the Potency result in experiment [2], in [3], in experiment [4], in [5], in experiment [6] and in experiment [7] was “inactive” in each case. Further, the Potency entry in experiment [8], in experiment [9], in [11] and in [12] was “inactive” throughout.
Take `Clc1ccc(N2CCN(Cc3c[nH]c4ncccc34)CC2)cc1`: the call in experiment [13] and in experiment [1] was inactive. The Potency result in [14], in experiment [2], in experiment [3], in experiment [8], in experiment [11] and in [12] was “inactive” in each case. Moreover, in experiment [15], the Potency entry is “inactive”.
For the compound `CCCn1c(=O)c2[nH]c(-c3ccc(OCC(=O)NCCN)cc3)nc2n(CCC)c1=O`, the compound was called inactive in experiment [1]. Further, the Potency result in [2], in experiment [3], in experiment [11], in experiment [12] and in [15] was “inactive” throughout. Also, the figures for the Potency in [5] and in experiment [16] were 10000 nM (active) and 12600 nM (active), respectively.
On to `Nc1cc(-c2ccncc2)c[nH]c1=O`, for which, in experiment [17] (at 25.7 µM (top of the series)), the activity change, negative = inhibition was 3.03% (inactive). Moreover, the figures for the max response in [17] (setting [18]) and in experiment [17] (setting [19]) were 5.25% and 9.64%, respectively.
As for `NCCSSCCN`, the outcome in [13], in experiment [1] and in [10] was inactive. In addition, the Potency entry in [14], in experiment [2], in [3], in experiment [4], in experiment [5] and in [7] was “inactive” in each case. Moreover, the Potency result in [8], in experiment [16], in [9], in experiment [11], in experiment [12] and in [15] was “inactive” each time.
With `O=C(O)CC1CCCc2ccccc2C1O` (stereo not given), the outcome in [1] and in experiment [10] was inactive. Moreover, the Potency entry in experiment [14], in [2], in [4], in experiment [5], in [6] and in experiment [7] was “inactive” each time. Moreover, the Potency entry in experiment [8], in experiment [16], in [9], in experiment [11] and in experiment [12] was “inactive” each time.
On to `CNCC[C@H](Oc1ccc(C(F)(F)F)cc1)c1ccccc1`, for which the compound was called inactive in experiment [13] and in [1]. In addition, the Potency result in experiment [2], in [3] and in [12] was “inactive” each time.
`Fc1cccc(/C=N/N=C/c2cccc(F)c2)c1`: in experiment [1], the compound was called inactive. Moreover, the Potency result in [14], in experiment [2], in experiment [3], in experiment [4], in [5] and in experiment [7] was “inactive” in each case. Further, the Potency entry in [8], in experiment [9], in experiment [11] and in experiment [12] was “inactive” in each case.
`NCCNC(=O)c1ncsc1-c1cccc(F)c1`: the call in experiment [13] and in [1] was inactive. Besides, the Potency entry in experiment [14], in [2], in [3], in experiment [6], in experiment [7] and in [9] was “inactive” each time. In addition, the Potency entry in experiment [11], in experiment [12] and in experiment [15] was “inactive” in each case.
Consider `Fc1ccc(C(OCCCc2cnc[nH]2)c2ccc(F)cc2)cc1`, for which the result in experiment [13] and in [1] was inactive. The Potency entry in [2], in experiment [3] and in [12] was “inactive” in each case. In addition, the Potency in experiment [4] is 1580 nM (active); in experiment [5], 1260 nM (active); in [6], 1260 nM (active); in experiment [7], 5010 nM (active); in [8] it was 8910 nM (active); in experiment [16], 794 nM (active). The Potency in [9] was 2510 nM (active).
With `CC(C(=O)O)c1ccc(C(=O)c2cccs2)cc1` (stereo not given), the activity change, negative = inhibition in experiment [17] (at 57.5 µM (top of the series)) was 15.6% (inactive). The max response in experiment [17] (setting [18]) was 8.76%; in experiment [17] (setting [19]) it was 31%.
For the compound `O=C(O)CC[C@@H](C(=O)O)N1C(=O)c2ccccc2C1=O`, the compound was called inactive in experiment [1]. For the same compound, the Potency result in [14], in experiment [2], in experiment [4], in experiment [5], in [6] and in experiment [7] was “inactive” in each case. Moreover, the Potency entry in experiment [8], in experiment [16], in experiment [9], in experiment [11], in experiment [12] and in experiment [15] was “inactive” each time.
